# In the library only some 1.4% were active in any assay of this set; here they are far more common.
# AmpC inh detg = qHTS Inhibitors of AmpC Beta-Lactamase (assay with detergent); P00811; AmpC hydrolysis of nitrocefin, absorbance 480 nm, 0.01% Triton; Potency, µM (highest dose often 114 µM), for the others: top-dose activity change, negative = inhibition, most hits filed as inhibitors; hit rate 0.041% among 370,000; AID 485294, 2010;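 note: 0% = no-compound wells and -100% = no-enzyme wells; nearly all actives have a fitted effect of over 25% in size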
# Target sequence (P00811 whole entry, looked up): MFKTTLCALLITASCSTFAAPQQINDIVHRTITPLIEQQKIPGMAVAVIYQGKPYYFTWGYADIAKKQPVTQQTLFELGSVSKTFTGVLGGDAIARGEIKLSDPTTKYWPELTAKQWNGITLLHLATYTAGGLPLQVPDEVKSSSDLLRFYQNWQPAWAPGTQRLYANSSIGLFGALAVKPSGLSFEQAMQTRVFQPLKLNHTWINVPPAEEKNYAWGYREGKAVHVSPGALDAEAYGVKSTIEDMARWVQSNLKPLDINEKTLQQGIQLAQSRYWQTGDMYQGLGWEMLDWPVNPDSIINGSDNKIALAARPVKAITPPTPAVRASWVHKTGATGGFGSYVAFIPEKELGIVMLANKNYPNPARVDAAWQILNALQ
#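 AmpC (5.3 nM in the dispensed reagent) in 20 mM phosphate pH 7.0 with 0.01% (detergent screen) or 0.0001% Triton X-100 was preincubated with compounds for 15 min at room temperature. Nitrocefin was then added from an 800 uM solution, and hydrolysis was followed at 480 nm.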
# LmPK inh = qHTS Assay for Inhibitors of Leishmania Mexicana Pyruvate Kinase (LmPK) | Q27686 | hit rate 0.37% among 290,000 | purified LmPK, Kinase-Glo ATP luminescence, 1 h | AID 1721, 2009 | Potency, µM (series often up to 57.5 µM), without a hit: at the top dose activity change, negative = inhibition, hits mostly inhibitors
#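 Kinase-Glo luminescence read after 1 h RT reaction of 0.1 nM LmPK with 0.5 mM PEP and 0.1 mM ADP. Activity scaled between uninhibited and enzyme-free controls.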
# AmpC inh no detg = qHTS Inhibitors of AmpC Beta-Lactamase (assay without detergent) | hit rate 0.52% among 330,000 | Potency, µM (titrated, usually from 57.1 µM), for the others: at the top dose activity change, negative = inhibition, most hits filed as inhibitors | AmpC nitrocefin hydrolysis, absorbance 480 nm, 0.0001% Triton | AID 485341, 2010;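 note: plate controls were no compound for no effect and no enzyme for full effect; nearly all actives have a fitted effect of over 20% in size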
#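 20 mM phosphate pH 7.0 + 0.01% (detergent screen) or 0.0001% Triton X-100; 5.3 nM AmpC reagent; cpd preinc 15 min RT; nitrocefin (800 uM stock) to start; A480 q20 s × 4 min; Activity was normalised to no-enzyme and no-compound control wells.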
# TbPYK inhibitor = qHTS of Trypanosoma Brucei Inhibitors. Potency, µM (series often up to 76.8 µM), for inactives: at the top dose activity, negative = inhibition, hits mostly inhibitors. AID 624173, 2012. TbPYK enzyme, Kinase-Glo Plus ATP luminescence, 45 min. pyruvate kinase (Trypanosoma brucei), Q57TT1. hit rate 0.12% among 410,000; note: nearly all actives have a fitted effect of over 50% in size
#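 In this concentration-response screen, enzyme-free wells defined baseline while DMSO plates tracked drift. Each reaction combined TbPYK, substrate, compound and 130 uM ADP for 45 min at room temperature. Kinase-Glo Plus luminescence gave the signal.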
# FBPA Giardia inh = qHTS Assay for Inhibitors of Fructose-1,6-bisphosphate Aldolase from Giardia Lamblia. Potency, µM (series often up to 59.6 µM), for the others: top-dose activity, negative = inhibition, most hits filed as inhibitors. AID 2451, 2010. purified Giardia FBPA. hit rate 0.71% among 290,000. A8B2U2; note: nearly all actives have a fitted effect of over 55% in size
# Target sequence (A8B2U2 whole entry, looked up): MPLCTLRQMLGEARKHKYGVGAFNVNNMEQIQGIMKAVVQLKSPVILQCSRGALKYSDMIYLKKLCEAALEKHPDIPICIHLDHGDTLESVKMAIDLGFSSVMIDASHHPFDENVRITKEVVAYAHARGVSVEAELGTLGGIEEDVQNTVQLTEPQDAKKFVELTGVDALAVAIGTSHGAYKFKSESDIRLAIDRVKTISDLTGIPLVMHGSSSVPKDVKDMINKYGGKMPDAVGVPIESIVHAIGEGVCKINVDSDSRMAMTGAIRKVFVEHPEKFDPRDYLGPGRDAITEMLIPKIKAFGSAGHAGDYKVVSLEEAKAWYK
#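 Giardia FBPA (40 nM reagent) was preincubated 10 min at RT with compound (up to 57.5 uM final), then substrate plus GAPDH/TPI/NAD/arsenate coupling system with diaphorase/resazurin was added; resorufin fluorescence (525/598 nm) was read after 20 min.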
# RE007 growth inh = qHTS Assay for Inhibitors of the HIV-1 protein Vpr | hit rate 0.21% among 360,000 | AID 651644, 2012 | Potency, µM (series often up to 92.2 µM), for the others: top-dose activity change, negative = less growth, hits mostly inhibitors | S. pombe RE007 Vpr strain, BacTiter-Glo ATP luminescence, 24 h; active = well fitted falling curve with a large enough effect; inconclusive = small, poorly fitted or top-dose-only effect; inactive = no such curve, though single readings can be large or run the other way; note: nearly all actives have a fitted effect of over 50% in size
#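 Fission yeast RE007 carrying one integrated HIV-1 vpr copy, seeded at OD 0.01 in PMG+AL medium with 23 nL pinned compound. Grown 24 h at 30 degrees; viability read by BacTiter-Glo luminescence after 5 min.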
# * marks the source's active call; other numbers are inactive results; ? = inconclusive; . = no result given; [ ] = dose if it differs, or a comment. Unless noted, calls come from the whole dose curve; as a rule, active = well fitted curve in the direction sought with a large enough effect; inconclusive = small, poorly fitted or top-dose-only effect, or another doubt; inactive = no such curve, though single readings can be large; an effect the other way counts as inactive or inconclusive. Unless noted, % is set by controls: 0 for no effect and ±100 for the full control effect; potency is the fitted concentration of half-maximal effect.
SMILES,AmpC inh detg,LmPK inh,AmpC inh no detg,TbPYK inhibitor,FBPA Giardia inh,RE007 growth inh
O=C(COc1ccc(F)cc1)OCc1cc(=O)n2nc(C3CC3)sc2n1,6%,.,.,-3%,.,.
Cc1cc(C(=O)CSc2nnnn2-c2ccc(O)cc2)c(C)n1Cc1ccc2c(c1)OCO2,-8%,-1%,2.2µM*,0%,0%,-9%
Cc1ccc(C)c(NC(=O)c2cc3ccccn3n2)c1,?,-25%,4.5µM*,-5%,-8%,-9%
Cc1ccc(/C=C/c2nc3ccccc3[nH]2)o1,1%,16µM*,-35%,?,?,-30%
O=C(Nc1ccc(Br)c(Cl)c1)C1CC1,1%,-4%,2.2µM*,-3%,-4%,?
O=C(N/N=C/c1ccc(-c2ccc(S(=O)(=O)Nc3ncccn3)cc2)o1)c1cc2ccccc2cc1O,-12%,20%,20µM*,-3%,-2%,-8%
CCCCCCC(=O)N(O)C1CC(=O)N(c2ccc(F)cc2)C1=O (stereo not drawn),-8%,1%,-29%,?,-12%,6.3µM*
COC(=O)c1ccccc1NC(=S)NC(=O)c1ccccc1C,40µM*,-4%,-59%,-9%,-10%,-3%
C=CCOc1c(Cl)cc(CNc2ccc(N(C)C)cc2)cc1OC,8%,-3%,-5%,-9%,4.5µM*,-18%
O=C(CSc1cccc2cccnc12)N1CCCC1,-2%,-5%,-16%,?,-8%,45µM*
O=C(O)c1cccc2c1C(=O)c1cc([N+](=O)[O-])cc([N+](=O)[O-])c1-2,.,.,.,-9%,.,-9%
Fc1ccc(C2CC(c3ccco3)=Nc3ccccc3S2)cc1 (stereo not drawn),-9%,14%,-19%,4%,?,25µM*
Cc1c(C(=O)N2CCC(C)CC2)c(S(=O)(=O)N2CCN(c3ccc(Cl)cc3)CC2)c(C)n1C,-2%,.,.,-4%,.,.
COc1ccc(-c2onc(C)c2C)cc1S(=O)(=O)N1c2ccccc2CC1C (stereo not drawn),-3%,.,.,-1%,.,.
O=C(CCCN1C(=O)/C(=C\c2cccs2)SC1=S)Nc1cccc(C(=O)O)c1,0%,4%,-16%,8%,17%,7%
COc1cc(-c2n[nH]c(=S)n2-c2ccccc2C(F)(F)F)cc(OC)c1OC,9%,18µM*,-3%,?,-5%,19%
COc1ccc(C2C(=O)N(C3CCCCCC3)CC(=O)N2Cc2ccc(C)cc2)cc1 (stereo not drawn),8%,.,.,-4%,.,.
COc1cccc(C(=O)Nc2cccc(C(=O)NC3=NN(c4c(Cl)cc(Cl)cc4Cl)C(=O)C3)c2)c1,-13%,-4%,18µM*,-3%,22%,-4%
CC1=CC(=Nc2c(C)n(C)n(-c3ccccc3)c2=O)C=CC1=O,0%,?,-17%,.,3.5µM*,.
S=c1[nH]nc(COc2ccc(Cl)cc2)n1C1CCCCC1,-1%,?,-26%,?,7%,2%
Cc1c(C2(O)CCCCC2)[nH]c2ccc(C(F)(F)F)cc12,.,.,-11%,4%,.,40µM*
COc1ccc(OC)c(NC(=O)c2cnn(-c3ccc(C)cc3)c2C2CCNCC2)c1,-3%,.,.,-8%,.,.
CC1=C(C(=O)Nc2ccccc2)C(c2ccc(C(=O)O)cc2)n2nc(SCC(=O)c3ccc(C)cc3)nc2N1 (stereo not drawn),9%,.,.,-8%,.,.
CC1CC(=O)NC(=O)N1Cc1ccccc1 (stereo not drawn),.,.,.,-3%,.,0%
Cc1ccccc1CN1C(=O)c2ccccc2Sc2ccc(C(=O)NCCc3ccccc3)cc21,-3%,.,.,5%,.,.
SMILES,AmpC inh detg,LmPK inh,AmpC inh no detg,TbPYK inhibitor,FBPA Giardia inh,RE007 growth inh
O=C(CCCCn1cnc2c(=S)nc[nH]c21)Nc1ccc(C(=O)O)cc1,.,.,.,?,.,-10%
COc1ccc(C(=O)N/N=C/C(C)c2ccccc2)cc1OC (stereo not drawn),3%,1%,-15%,0%,1%,2%
COc1ccccc1-c1noc(CSc2nnc(Cc3ccccc3)n2-c2ccc(C)c(C)c2)n1,15%,.,.,2%,.,.
O=C(c1ccco1)N1CCN(/C(=N/S(=O)(=O)c2cccs2)c2ccccc2Cl)CC1,6%,-2%,7.1µM*,5%,3%,19%
COc1cc(OC)c(OC)cc1/C=N/n1c(-c2n[nH]c3c2CCC3)n[nH]c1=S,1%,-20%,-17%,2.5µM*,-19%,20%
CCOC(=O)C(=O)Nc1cc(C)on1,-4%,16µM*,11%,3%,5%,5%
C=CCN1CC[C@]23c4c5ccc(O)c4O[C@@H]2/C(=N/N=C2\CC[C@@]4(O)C6Cc7ccc(O)c8c7[C@@]4(CCN6CC=C)[C@@H]2O8)CC[C@@]3(O)C1C5,.,.,.,.,-4%,.
Cc1ccc(OC2=NS(=O)(=O)c3ccccc32)cc1,-5%,4%,-17%,.,3%,2%[3.69 µM]
O=C(O)c1ccc2cccnc2n1,-2%,-1%,-12%,-6%,5.6µM*,9%
O=C(O)C1(C(=O)O)CCC1,?,.,-11%,-12%,.,9%[18.4 µM]
NC(=O)c1ccccc1N/C=C/C(=O)c1ccccc1,1%,7.9µM*,-22%,.,-21%,-4%[3.69 µM]
CCOc1ccc(-n2c(=O)c3c(C)c(C)sc3n(CC(=O)c3ccccc3)c2=O)cc1,12%,.,.,-6%,.,.
CN(C)c1ccc(/C=C2/C(=O)NC(=O)N(Cc3ccco3)C2=O)cc1,-12%,11%,-15%,-23%,0%,4%
CCOC(=O)c1c(C)c(-c2ccccc2)n(CC(=O)NC2CCCCCC2)c1C,17%,.,.,0%,.,.
C=CC(C1=CC(=O)C(OC)=C(OC)C1=O)c1ccccc1 (stereo not drawn),.,.,.,.,18µM*,.
COc1ccc2nc(N3CCCCC3)c(C#N)cc2c1,-14%,-3%,2%,-5%,18µM*,?
O=c1c(=O)n(-c2ccc(F)c(F)c2)ccn1Cc1ccc(F)cc1Cl,16%,.,.,3%,.,.
Cc1ccc(Cc2nc3ccccc3nc2SCC(=O)N2CCCCC2C)cc1 (stereo not drawn),-5%,.,.,-12%,.,.
CC[C@H](C)[C@H](NC(=O)[C@H](CO)NC(=O)[C@H](CC(N)=O)NC(=O)[C@H](CC(C)C)NC(=O)[C@H](Cc1ccc(O)cc1)NC(=O)[C@H](CCCCN)NC(=O)[C@H](CCCCN)NC(=O)[C@@H](NC(=O)[C@H](C)NC(=O)[C@H](CCSC)NC(=O)[C@H](CCC(N)=O)NC(=O)[C@H](CCCCN)NC(=O)[C@H](CCCNC(=N)N)NC(=O)[C@H](CC(C)C)NC(=O)[C@H](CCCNC(=N)N)NC(=O)[C@@H](NC(=O)[C@H](Cc1ccc(O)cc1)NC(=O)[C@H](CC(N)=O)NC(=O)[C@H](CC(=O)O)NC(=O)[C@@H](NC(=O)[C@H](Cc1ccccc1)NC(=O)[C@@H](NC(=O)[C@H](C)NC(=O)[C@H](CC(=O)O)NC(=O)[C@H](CO)NC(=O)[C@@H](N)Cc1c[nH]cn1)C(C)C)[C@@H](C)O)[C@@H](C)O)C(C)C)C(=O)N[C@@H](CC(C)C)C(=O)N[C@@H](CC(N)=O)C(=O)O,.,.,.,13%,.,.
N#C/C(=C/c1ccc(-c2ccc(S(N)(=O)=O)cc2)o1)C(=O)Nc1ccccc1,-10%,2%,16µM*,5%,-1%,3%

# High-throughput results: PubChem, National Center for Advancing Translational Sciences (NCATS)
